From PubChem BioAssay (NCI)
This is part of a sample that, as a whole, favours compounds with a hit. Of some 79,000 tested, about 15% had one in any assay. No stated cut-off is given here; in the data, active means growth inhibition above about 70%; inactive means the rest.

Experiments:
[1] = NCI Yeast Anticancer Drug Screen. Data for the rad50 strain (AID 155);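 further: 0% = growth of vehicle-only cultures of the same strain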; settings: S. cerevisiae rad50 strain growth inhibition; at 50.0 µM; stronger effect = higher value
Outline: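 Relative growth inhibition (compound vs vehicle) was measured in yeast with a defined repair-gene alteration.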

[2] = NCI Yeast Anticancer Drug Screen. Data for the mec2-1 strain (AID 157); settings: S. cerevisiae mec2-1 strain, at 50.0 µM, stronger effect = higher value
Outline: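 Compounds were applied to mec2-1 yeast cells. Their growth was then compared with that of vehicle-treated cultures to give growth inhibition.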

[3] = NCI Yeast Anticancer Drug Screen. Data for the sgs1 mgt1 strain (AID 161);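 further: 0% = growth of cultures given vehicle only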; settings: S. cerevisiae sgs1 mgt1 strain, at 50.0 µM, stronger effect = higher value
Outline: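 Growth of a repair-deficient yeast mutant was monitored after compound treatment and expressed as inhibition relative to vehicle-treated cultures.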

[4] = NCI Yeast Anticancer Drug Screen. Data for the cln2 rad14 strain (AID 165);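 further: 0% = growth equal to vehicle treated cultures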; settings: S. cerevisiae cln2 rad14 strain, at 50.0 µM, stronger effect = higher value
Outline: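 Strain: cln2 rad14 yeast, altered in cell cycle control and DNA damage repair. Read-out: growth inhibition vs vehicle.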

[5] = NCI Yeast Anticancer Drug Screen. Data for the bub3 strain (AID 167); settings: S. cerevisiae bub3 mutant strain, at 50.0 µM, stronger effect = higher value
Outline: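 Screening used yeast with an engineered genetic alteration affecting cell cycle control. Compound-exposed cultures were compared with vehicle cultures, and reduced growth was taken as inhibition.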

[6] = NCI Yeast Anticancer Drug Screen. Data for the mlh1 rad18 strain (AID 175); settings: S. cerevisiae mlh1 rad18 strain growth inhibition; at 50.0 µM; stronger effect = higher value
Outline: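 A repair-deficient yeast strain is exposed to test compound, and growth is scored relative to vehicle-treated controls.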

Measured: growth inhibition

N#CC(=NCCO)C1=C(O)c2ccccc2C1=O
inactive: [1] 6.1% | [2] -10.7% | [3] -16.3% | [4] -30.6% | [5] -48% | [6] -12.3%

Cc1ccc(C)c(CNC(=O)Nc2ccccc2Cl)c1
inactive: [1] 12.4% | [2] -14.3% | [3] -22.8% | [4] 6.75% | [5] 5.35% | [6] -18.2%

CCN(CC)c1cc2c3c(c1)CCCN3CCC2
inactive: [1] -20.9% | [2] -27.9% | [3] -3.85% | [4] 2.55% | [5] -8.1% | [6] -0.65%

Cc1cc(=O)[nH]c(=O)[nH]1
inactive: [1] 5.85% | [2] -7.55% | [3] -16.6% | [4] -4.15% | [5] -17.7% | [6] -5.4%

C(=N\NC1=NCCCN1)/c1ccc2ccccc2c1
inactive: [1] 4.45% | [2] 1.65% | [3] -13.8% | [4] -28.4% | [5] 0.05% | [6] 1.15%

O=C1CN(/N=C/c2ccc(-c3ccc(Cl)c(Cl)c3)o2)C(=O)N1
inactive: [1] 28.9% | [2] 14.4% | [3] 29.1% | [4] 3.2% | [5] 10% | [6] 5.5%

Fc1ccc(NC(=S)Nc2ccccn2)cc1
inactive: [1] 4.05% | [2] -6.4% | [3] -4.25% | [4] -59.5% | [5] 6.05% | [6] 19.9%

O=C1c2ccccc2-c2ccc(N3C(=O)c4c(Br)c(Br)c(Br)c(Br)c4C3=O)cc21
inactive: [1] 10.6% | [2] -2.2% | [3] 12.9% | [4] -36.8% | [5] -4.6% | [6] -17.5%

CCOC(=O)NCC(Cl)(Cl)Cl
inactive: [1] -4.6% | [2] 0.25% | [3] -11.1% | [4] -51.4% | [5] 6.6% | [6] -6.7%

Cc1cc(=O)c2c3c(ccc2[nH]1)Oc1ccccc1O3
inactive: [1] 7.9% | [2] 5.95% | [3] 5.2% | [4] 8.45% | [5] 7.1% | [6] 13.1%

CN1C(NC(=O)C(C)(C)O)C(C)(C)C(C)(C)C1NC(=O)C(C)(C)O (configuration not stated)
inactive: [1] 27.9% | [2] 2% | [3] 42.3% | [4] 6.8% | [5] 26.8% | [6] 29.6%

CCCCc1c(O)c2c(=O)n(C)c(=O)n3c4ccccc4n(c1=O)c23
inactive: [1] -1.55% | [2] -9.7% | [3] -1% | [4] -22.1% | [5] -0.3% | [6] 10.8%

CC1(c2cccc3c2C2(O)C=CC4(CCC32)OCCO4)OCCO1 (configuration not stated)
inactive: [1] -59.4% | [2] -41.2% | [3] -55.8% | [4] -27.6% | [5] -61.1% | [6] -26%

O=C(N/N=C/c1ccc(Cl)cc1Cl)C(O)(c1ccccc1)c1ccccc1
inactive: [1] 17.4% | [2] 16.1% | [3] 10.2% | [4] 22.9% | [5] 10.7% | [6] 19.3%

O=[N+]([O-])c1ccc(N=CC2CCC=CO2)cc1 (configuration not stated)
inactive: [1] -4.3% | [2] 17.8% | [3] -10.2% | [4] -27.9% | [5] -9.4% | [6] -14.9%

CCc1ccc(C(C)=O)cc1
inactive: [1] 7.05% | [2] 41.5% | [3] 34.8% | [4] 3.5% | [5] -9.7% | [6] 52.6%

CC1=NN(C(=O)c2ccncc2)C(=O)C1N=Nc1ccc([N+](=O)[O-])cc1Cl (configuration not stated)
inactive: [1] 47.1% | [2] 9.95% | [3] 21.3% | [4] -26.1% | [5] -2.1% | [6] 14.1%

O=S1(=O)OCCOS(=O)(=O)C1S(=O)(=O)c1cccc2ccccc12
inactive: [1] -19.2% | [2] -5.95% | [3] 12.8% | [4] -8.7% | [5] -2.95% | [6] 27%

CC(=O)OC1CC[C@@]2(C)C(C1)CC(OC(C)=O)[C@@H]1C2CC(OC(C)=O)[C@]2(C)C(C(C)CC=C(c3ccc(Cl)cc3)c3ccc(Cl)cc3)CCC12 (some centres not stated)
inactive: [1] 0.4% | [2] 2.8% | [3] 3.05% | [4] 11.1% | [5] 20.5% | [6] 5%

CC[P+]1(c2ccccc2)[C@@H](C)CC[C@@H]1C
inactive: [1] 15.1% | [2] 7.45% | [3] 12.6% | [4] 8.1% | [5] 3.75% | [6] 37.7%

COc1cc(-c2cc(=O)c3cc4c(cc3[nH]2)OCO4)cc(OC)c1O
inactive: [1] -19.9% | [2] -14.1% | [3] -4.5% | [4] 13.4% | [5] -12.3% | [6] -9.85%

CCO/C=C1/N=C(c2cc([N+](=O)[O-])cc([N+](=O)[O-])c2C)OC1=O
inactive: [1] 10.6% | [2] 6.85% | [3] -6.45% | [4] -58.2% | [5] -35% | [6] 15.1%

Cc1ccc(S(=O)NOCc2ccccc2)cc1 (configuration not stated)
inactive: [1] 3.25% | [2] 16.4% | [3] 5.3% | [4] 11.4% | [5] 11.1% | [6] 51%

Cc1ccccc1N1CCOS(=O)OC(C)C1 (configuration not stated)
inactive: [1] -3.6% | [2] 23.7% | [3] 64.8% | [4] 39.9% | [5] 55.3% | [6] 57.5%

COc1cc(C=Nc2ccccc2)ccc1OC(=O)c1ccccc1
inactive: [1] 15.8% | [2] 23.2% | [3] 17.6% | [4] 28.7% | [5] 16.9% | [6] 14.6%

COC1CC(N=[N+]=[N-])C(OS(C)(=O)=O)C(C)O1 (configuration not stated)
inactive: [1] -2.35% | [2] 22.1% | [3] 1.7% | [4] 3.7% | [5] -9% | [6] 14.8%

CCCCCC/C=N/Nc1ccc([N+](=O)[O-])cc1[N+](=O)[O-]
inactive: [1] 1.65% | [2] -18.9% | [3] -11.2% | [4] -48.2% | [5] -6.95% | [6] -4.9%

C1=CC(c2ccccc2)C(c2ccccc2)C(c2ccccc2)=C1 (configuration not stated)
inactive: [1] -16.6% | [2] 2.05% | [3] 8.8% | [4] -13.2% | [5] -4.95% | [6] -22.6%

O=C(O)/C(=C/C=C/c1ccccc1)c1csc(-c2nc(/C(=C\C=C\c3ccccc3)C(=O)O)cs2)n1
inactive: [1] 22% | [2] 13.3% | [3] 19.4% | [4] 16.9% | [5] 19.1% | [6] 9.15%

COc1ccc2c(c1)N(CC(C)CN(C)C)c1ccccc1S2 (configuration not stated)
inactive: [1] 0.75% | [2] 25.7% | [3] -0.95% | [4] -3.75% | [5] 39.5% | [6] 11.4%

CCCc1cc(=O)[nH]c(=S)[nH]1
inactive: [1] 34.6% | [2] -8.25% | [3] 1.7% | [4] 15.8% | [5] 11.2% | [6] 15.8%

C=CCNC(=S)/N=C/C(C(=O)Nc1ccccc1OC)=C(\C)O
inactive: [1] -17.4% | [2] -19.2% | [3] -27.3% | [4] -9.85% | [5] -34.5% | [6] -16.3%

O=C(c1ccco1)N(C(=S)N1CCN(c2ccccc2)CC1)C1CCCCC1
inactive: [1] 16.4% | [2] 25.4% | [3] 26.4% | [4] 36% | [5] 24.4% | [6] 19.1%

CCN(CC)CCN(C)CCN(CC)CC
inactive: [1] 14.1% | [2] 1.7% | [3] 18.6% | [4] 9.8% | [5] 38.7% | [6] 17.6%

CN(C)c1c([O-])c(=[N+](C)C)c1=O
inactive: [1] -37.9% | [2] -14.2% | [3] -20.2% | [4] -10.6% | [5] -5.55% | [6] -45.9%

CCCCOC(=O)c1ccc(NC(=O)Nc2ccc(SC)cc2)cc1
inactive: [1] -4.05% | [2] 1.8% | [3] 19.2% | [4] -8.75% | [5] 19.8% | [6] -13.1%

O=C(Nc1ccccc1C(=O)N/N=C/c1ccc(Cl)cc1)c1ccccc1Cl
inactive: [1] 49.2% | [2] 27.9% | [3] 22.6% | [4] 29.6% | [5] 42.1% | [6] 25.8%

CCOC(=O)c1c[nH]c(C(=O)OCC)c1C
inactive: [1] 14.4% | [2] 6.6% | [3] 4.2% | [4] -59.9% | [5] -4.5% | [6] 14.2%

Nc1ccc(Cl)cc1[N+](=O)[O-]
inactive: [1] 4.85% | [2] -3.75% | [3] 12.2% | [4] 25.1% | [5] -3.9% | [6] 15.8%

O=C(O)c1c[nH]c(=O)[nH]c1=O.[Cu+2]
inactive: [1] -23.9% | [2] -13% | [3] -12.4% | [4] -44.5% | [5] -40.8% | [6] -21.2%

CN(C)/C=C/C(=O)c1ccccc1
inactive: [1] 61.6% | [2] 30.1% | [3] 17.6% | [4] -16.4% | [5] 6.05% | [6] 8.95%

O=c1[nH]cnc2c1CNC2
inactive: [1] 9.5% | [2] -2.5% | [3] -10.4% | [4] -65.8% | [5] -18.4% | [6] 1.6%
